RORg inh – ROR gamma (mouse) transcription inhibition; AID 2551; Potency, µM (top dose mostly 53.6 µM), inactives show at the highest dose activity change, negative = inhibition, hits mostly inhibitors; 310,000 tested, 5.4% active; Drosophila S2 Gal4-RORgamma UAS-luciferase reporter, 20 h; P51450; also: % is scaled to controls: 0 for no effect and ±100 for the full control effect; nearly all actives have a fitted effect of over 60% in size
Target sequence (P51450 whole entry, looked up, the tested form may be a part): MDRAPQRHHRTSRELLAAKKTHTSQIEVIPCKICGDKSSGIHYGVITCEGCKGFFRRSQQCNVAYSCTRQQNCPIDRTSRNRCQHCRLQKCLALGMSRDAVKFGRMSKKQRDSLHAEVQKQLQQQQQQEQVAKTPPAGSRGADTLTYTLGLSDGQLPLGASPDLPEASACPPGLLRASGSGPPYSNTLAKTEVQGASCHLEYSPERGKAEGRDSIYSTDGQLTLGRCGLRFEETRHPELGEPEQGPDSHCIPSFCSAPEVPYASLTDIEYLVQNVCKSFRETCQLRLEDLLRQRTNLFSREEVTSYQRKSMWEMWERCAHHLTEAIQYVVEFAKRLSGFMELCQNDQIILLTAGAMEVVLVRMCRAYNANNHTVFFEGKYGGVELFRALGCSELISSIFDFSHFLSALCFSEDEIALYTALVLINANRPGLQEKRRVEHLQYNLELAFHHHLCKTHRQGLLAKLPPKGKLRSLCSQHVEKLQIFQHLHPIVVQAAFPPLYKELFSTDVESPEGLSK
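A Gal4/UAS one-hybrid system in insect cells: metallothionein-promoter Gal4–ROR gamma fusion plus Photinus luciferase reporter. Copper sulfate 700 uM final, 20 hr ambient incubation, luminescent detection after 10 min with reagent.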
KB-V1 cytotox – KB-V1 MDR subline cytotoxicity. KB-V1 MDR cells viability, CellTiter-Glo, 72 h. Potency, µM (series often up to 46.1 µM), hits mostly cytotoxic. 400,000 tested, 3.4% active. AID 1347076; also: % is scaled to controls: 0 for no effect and ±100 for the full control effect; nearly all actives have a fitted effect of over 60% in size
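qHTS viability screen in drug-selected KB-V1 MDR cells: 72 h compound treatment at 37 degrees C, ATP luminescence end point.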
MCF10A rereplic – inducers of DNA re-replication in MCF 10A breast cells; Potency, µM (highest dose often 46.1 µM), for inactives: top-dose activity, positive = re-replication, actives largely listed as activators; MCF 10A DNA re-replication, Hoechst nuclear intensity, 48 h; AID 624296; 350,000 tested, 2.9% active; also: % of control where 0% means no effect; nearly all actives have a fitted effect of over 50% in size
Gal4-VP16 FLuc – counter-screen for ROR gamma inhibitors: Gal4-VP16 reporter; AID 2546; Potency, µM (series often up to 53.6 µM), for the others: at the highest dose activity, negative = inhibition, actives largely listed as inhibitors; 310,000 tested, 3.5% active; Drosophila S2 Gal4-VP16 UAS-luciferase, luminescence, 20 h;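 also: Gal4-VP16 expression switched on by copper sulfate through the metallothionein promoter; % is scaled to controls: 0 for no effect and ±100 for the full control effect; nearly all actives have a fitted effect of over 50% in size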
SW480 rereplic – inducers of DNA re-replication in SW480 colon cancer cells; 340,000 tested, 1.8% active; SW480 DNA re-replication, Hoechst DNA content imaging, 48 h; Potency, µM (series often up to 46.1 µM), without a hit: at the top dose re-replication activation, hits mostly activators; AID 624297; also: % of control where 0% means no effect; nearly all actives have a fitted effect of over 55% in size
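250 cells/well; 23 nL cpd via pin tool; 48 hr, 37 C, 5% CO2; Hoechst 40 min; imager read of total nuclear intensity, ex 405/em 500-530 nm.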
KB-3-1 cytotox – KB-3-1 parental cell cytotoxicity | AID 1347075 | 400,000 tested, 1.4% active | KB-3-1 viability, CellTiter-Glo ATP luminescence, 72 h | Potency, µM (titrated, usually from 46.1 µM), hits mostly cytotoxic; also: % is scaled to controls: 0 for no effect and ±100 for the full control effect; nearly all actives have a fitted effect of over 60% in size
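Luminescent ATP read-out (CellTiter-Glo) measures survival of drug-naive KB-3-1 cells after 72 h compound exposure at 37 °C. Titration series was screened from lowest to highest concentration, with DMSO vehicle plates as background controls.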
* hit, by the source's call; i = inactive; ? = inconclusive; . = no result given; [ ] = dose if it differs, or a comment. A selection: hits, their analogues and other compounds. The true share with any hit is near 10%. Calls follow the shape of the dose curve; as a rule, active = well fitted curve in the direction sought with a large enough effect; inconclusive = small, poorly fitted or top-dose-only effect, or another doubt; inactive = no such curve, though single readings can be large; an effect the other way counts as inactive or inconclusive. Potency is read from the fitted curve at half-maximal effect.

SMILES | RORg inh | KB-V1 cytotox | MCF10A rereplic | Gal4-VP16 FLuc | SW480 rereplic | KB-3-1 cytotox
Cc1cc(N2CCCC2=O)cc(C)c1S(=O)(=O)NCCOc1ccc(C(C)(C)C)cc1 | ? | ? | ? | 3.16µM* | 16.8% | ?
CCOc1ccc(NC(=O)CCCc2cc(-c3ccc(OCC)cc3)on2)cc1 | 0.126µM* | i | 0.8% | 1.26µM* | -6.1% | i
O/N=C/c1ccc(OCc2ccccc2F)c(Cl)c1 | -18.4% | 16.4µM* | ? | -15.3% | 7.3% | ?
Cc1onc(-c2ccccc2)c1C(=O)NNC(=S)NC(=O)/C=C/c1ccccc1 | 5.62µM* | 2.91µM* | ? | ? | ? | ?
CCOC(=O)c1ccc(NC(=O)CCc2nc(-c3ccc(C)cc3)no2)cc1 | ? | i | 14.6µM* | 7.94µM* | 8.5% | i
COc1ccc(C(=O)NC(=S)N2CCOCC2)cc1[N+](=O)[O-] | 2.24µM* | i | -0.7% | 2.82µM* | -4.8% | i
CC(C)(C)CC(C)(C)N=C1Nc2cc(Cl)c(Cl)cc2N[C@]12C[C@H]1CCCC(=O)N3CC[C@@H](C2)[C@@H]13 | . | i | . | . | . | i
CCC(C)(C)c1ccc(Oc2cccc(C(=O)O)c2)cc1 | -26.4% | i | ? | ? | -4.2% | i
COc1ccc(C(=O)CSc2nnc(-c3cccnc3)n2Cc2ccco2)cc1 | 6.9% | i | -1.6% | 0.4% | -3.4% | i
CCN(CC)CCNC1=NCCn2c1cc1cc(OC)ccc12 | -17.3% | i | ? | -2.9% | ? | i
COc1ccc(-c2noc(N3CCC(C(=O)N4CCN(c5ccccn5)CC4)CC3)n2)cc1 | 7.2% | 5.8µM* | 20.1% | ? | -7.9% | i
CCCCOc1ccc(C)cc1CN(CCO)CCO | -1.2% | i | -0.9% | 6.2% | 5.4% | i
CCOc1ccc(NS(=O)(=O)c2cc(NC(=O)c3ccc(C)cc3)ccc2Cl)cc1 | ? | 0.82µM* | 2.06µM* | -17.0% | 4.61µM* | ?
CSc1nc2ccccc2cc1/C=C(\C#N)c1ccccc1 | -16.1% | ? | 13µM* | 1.3% | ? | ?
CC1C(=O)N(S(=O)(=O)c2ccc([N+](=O)[O-])cc2)[C@H]1c1ccc2ccccc2c1 (stereo partly drawn) | 0.5% | . | . | -8.9% | . | .
CCOC(=O)c1[nH]c(C)c(C(=O)NCc2ccc(Cl)cc2)c1C | ? | 23.1µM* | ? | -6.5% | 4.5% | i
Cc1ccccc1-c1cncnc1NCc1ccccc1 | -22.5% | . | . | 2.3% | . | .
Cc1nc(N=C(N)N)nc2ccccc12 | -19.0% | ? | 16.9% | -11.9% | 13.3% | 8.2µM*
O=C(C[n+]1cccc2cc(Cl)ccc21)c1ccc(I)cc1 | . | i | . | . | . | ?
O=C(CSc1ccc(S(=O)(=O)N2CCCC2)cn1)Nc1ccc([N+](=O)[O-])cc1C(F)(F)F | . | 5.17µM* | 18.1% | . | 4.1% | ?
COC(=O)[C@H]1CC2(CC=C(C)C)C(=O)[C@@](CC=C(C)C)(C(=O)C(C(=O)c3ccccc3)=C2OC)C1(C)C (tested in a mixture with another compound) | 27.8% | . | . | -13.4% | . | .
COc1ccc(-c2c(-c3cc(OC)cc(OC)c3)n(C)c3ccc(-c4cnc(OC)nc4)cc23)cc1 | . | i | -3.1% | . | 12.5% | i
CC(C)CNc1ncnc2c1ncn2[C@H]1CN(Cc2ccco2)C[C@@H](CO)O1 | . | i | . | . | . | i
CCOc1ccccc1N(C)C(=O)c1c2c(nc3ccccc13)C(=O)N(C1CCCCC1)C2 | . | i | . | . | . | i
N#CC1=C(SCC(=O)c2ccc(Br)cc2)NC2=C(C(=O)CCC2)C1c1ccco1 (stereo not drawn) | 21.9% | 20.6µM* | 7.94µM* | -9.0% | 12.6µM* | 10.3µM*
SMILES | RORg inh | KB-V1 cytotox | MCF10A rereplic | Gal4-VP16 FLuc | SW480 rereplic | KB-3-1 cytotox
COc1ccc(C(=O)NC(=S)NCC2CCCO2)cc1 (stereo not drawn) | 12.6µM* | i | -3.3% | ? | 0.3% | i
CC(C)NC(=O)CSc1nnc(-c2ccc(C(C)(C)C)cc2)n1C | 162.0% | 25.9µM* | ? | ? | -21.3% | i
CCOc1ccccc1NC(=O)c1cc2cc(C)ccc2n1C | . | 8.2µM* | . | . | . | ?
O=C(NCc1ccc2c(c1)OCO2)O[C@@H]1C(=O)c2cc(Br)ccc2O[C@H]1c1ccc2c(c1)OCO2 | ? | . | . | -10.6% | . | .
CC(=O)NC1=NN(C(C)=O)C(C)(c2cccs2)S1 (stereo not drawn) | -3.2% | i | 1.3µM* | -11.7% | 11.6µM* | ?
CCOP(=O)(OCC)c1nc(-c2ccccc2Cl)oc1N1CCOCC1 | 7.6% | ? | ? | -9.1% | -17.7% | i
CC(=O)c1ccc(N2CCN(C(=S)Nc3ccc(Oc4ccccc4)cc3)CC2)cc1 | 3.16µM* | ? | ? | 4.47µM* | -4.3% | i
Cc1ccc(NC(=S)NC(=O)c2ccc(F)cc2)cc1S(=O)(=O)Nc1ccccc1Cl | 4.47µM* | ? | ? | 6.31µM* | -1.9% | 23.1µM*
Cc1ccc(CN2C(=O)CSCC2(C)C(=O)Nc2c(C)cccc2C)cc1 (stereo not drawn) | . | i | . | . | . | i
Cc1ccc2nc(-c3ccc(NC(=O)COCC(=O)O)cc3)sc2c1 | -17.3% | ? | ? | -16.7% | ? | i
Cc1nn(C(=O)c2ccc(Cl)cc2)c(C)c1S(=O)(=O)N1CCCCCC1 | . | i | . | . | . | i
O=S(=O)(Nc1ncccn1)c1ccc(NC(=S)NCc2ccco2)cc1 | -13.3% | i | -35.2% | 1.7% | 13.9% | i
CCOC(=O)c1sc2nc(CC(=O)OC)nc(NCCN3CCOCC3)c2c1C | 7.9% | 3.66µM* | 3.1% | 20.7% | -8.0% | ?
CCOC(=O)CC1Sc2ccccc2NC1=S (stereo not drawn) | 3.55µM* | i | -6.7% | ? | -4.1% | i
O=C(CCCn1c(=S)[nH]c2cc3c(cc2c1=O)OCO3)N1CCN(c2ccc(F)cc2)CC1 | 7.94µM* | i | 1.1% | ? | -0.9% | i
COc1ccc(C2CC(=O)N(Cc3ccccc3)c3c2c(C)nn3-c2nc(C)cc(C)n2)c(OC)c1 (stereo not drawn) | . | i | . | . | . | ?
Cc1ccc(-c2noc(CCCC(=O)Nc3cccnc3)n2)cc1 | 0.562µM* | ? | 11.6% | 3.16µM* | -14.8% | i
CC1(C)Cc2nc3[nH]c(=S)n(-c4ccccc4)c(=O)c3cc2CO1 | . | i | 12.6% | . | ? | i
O=C(C=Cc1ccccc1)c1cc(Br)ccc1O | . | i | ? | . | ? | i
COc1ccc(C2C3=C(N=C4SCC(=O)N42)c2ccccc2CC3)cc1OC (stereo not drawn) | -4.2% | i | 16.2% | 13.7% | ? | i
O=C(Oc1ccc(Cl)c2cccnc12)N1CCCCC1 | 10.8% | i | -12.1% | 6.9% | -2.0% | i
CCCCCOC(=O)Cc1c(O)c2ccccc2[nH]c1=O | -2.8% | i | -0.6% | 3.5% | -2.8% | i
